This note sets out measurements from PubChem BioAssay (EPA / NIEHS).

Assay [1] addresses Estrogen receptor beta (Homo sapiens) (UniProt Q92731). Briefly: OT_ER_ERbERb_0480: Odyssey Thera (OT) 8-hour HEK293T Protein-Complementation Assay for Estrogen Receptor-beta/-beta Homodimer (AID 2283357).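 Note: active means signal gain over DMSO baseline.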 Summed up: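 Fluorescence gain from complemented reporter fragments on ER-beta LBD homodimer in HEK293T was quantified against DMSO controls after 8 h treatment, fixation in 4% formaldehyde and Draq5 staining.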

The target in assay [2] is Nuclear receptor subfamily 1 group I member 2 (Homo sapiens) (UniProt O75469). Briefly: NVS_NR_hPXR: NovaScreen (NVS) Nuclear Receptor Binding Assay for human Pregnane X Receptor (PXR) (AID 2283365).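 Note: a drop in FRET signal versus DMSO baseline means the compound binds.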 A digest of the protocol:
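Cell-free TR-FRET binding assay with extracted human PXR protein, read 2 h after dosing. Primary screen run in duplicate at 25 uM, actives followed in concentration series; loss of signal fitted against DMSO baseline.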

Assay [3] addresses mouse Estrogen Receptor alpha (Era), Esr1 (gene 13982) (UniProt P19785). Briefly: NVS_NR_mERa: NovaScreen (NVS) Nuclear Receptor Binding Assay for mouse Estrogen Receptor alpha (Era) (AID 2283378).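 Note: hit means loss of bound radioligand signal relative to DMSO.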 Summed up:
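Cell-free radioligand competitive displacement binding, read by filter-based scintillation counting 18 h after dosing. Primary screen run in duplicate at 25 uM, actives retested in concentration series; loss of signal versus DMSO.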

Assay [4] has as its target Estrogen receptor beta (Homo sapiens) (UniProt Q92731). Briefly: OT_ER_ERbERb_1440: Odyssey Thera (OT) 24-hour HEK293T Protein-Complementation Assay for Estrogen Receptor-beta/-beta Homodimer (AID 2283380).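 Note: fluorescence gain from ER beta LBD homodimer complementation read by laser scanning cytometry; scored as signal increase over DMSO baseline for both agonists and antagonists.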 A digest of the protocol:
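HEK293T cells stably expressing human ER-beta LBD (aa 310-547) PCA homodimer pair, dosed 24 h; formaldehyde-fixed, Draq5-stained. Readout: increase in nuclear (agonist) or nuclear plus cytoplasmic (antagonist) fluorescence intensity versus DMSO, gain-of-signal fitting.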

The target in assay [5] is human Peroxisome Proliferator-activated Receptor alpha (PPARa), PPARA (gene 5465) (UniProt Q07869). Briefly: NVS_NR_hPPARa: NovaScreen (NVS) Nuclear Receptor Binding Assay for human Peroxisome Proliferator-activated Receptor alpha (PPARa) (AID 2283359).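 Note: activity means loss of TR-FRET signal versus DMSO baseline.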 A digest of the protocol: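 One-hour incubation, cell-free extracted protein, TR-FRET binding readout; signal loss vs DMSO scored. Screen: 25 uM duplicates, confirmatory dose series for actives.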

Assay [6] concerns the target Peroxisome proliferator-activated receptor gamma (Homo sapiens) (UniProt P37231). Briefly: NVS_NR_hPPARg: NovaScreen (NVS) Nuclear Receptor Binding Assay for human Peroxisome Proliferator-activated Receptor gamma (PPARg) (AID 2283370). A digest of the protocol:
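Cell-free fluorescence polarization binding to human PPARg protein, read 2 h after dosing. Primary screen in duplicate at 25 uM, actives followed in concentration series; loss of signal relative to DMSO scored.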

The target of a further assay is PGR (gene 5241) (UniProt P06401). Briefly: NVS_NR_hPR: NovaScreen (NVS) Nuclear Receptor Binding Assay for human Progestron Receptor (PR) (AID 2283360).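 Note: active means loss of bound radioligand signal versus DMSO baseline.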 Summed up: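 Competitive displacement of a labelled radioligand from T47D-derived receptor protein is measured in a cell-free format. Initial testing uses 25 uM in duplicate, with positive and negative controls on every plate.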

The target of assay [7] is human Thyroid Receptor Alpha (TRa), THRA (gene 7067) (UniProt P10827). Briefly: NVS_NR_hTRa_Antagonist: NovaScreen (NVS) Nuclear Receptor Binding Assay for human Thyroid Receptor Alpha Antagonism (TRa) (AID 2283362).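 Note: activity is loss of signal relative to DMSO baseline.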 Summed up:
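Cell-free AlphaLISA chemiluminescent binding read 1 h after dosing, antagonist mode; signal loss versus DMSO baseline. Primary screen in duplicate at 25 uM, then concentration series for actives.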

For assay [8], the target named is Glucocorticoid receptor (Homo sapiens) (UniProt P04150). Briefly: NVS_NR_hGR: NovaScreen (NVS) Nuclear Receptor Binding Assay for human Glucocorticoid Receptor (GR) (AID 2283363).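 For AC50: activity is loss of specific radioligand binding signal relative to DMSO.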 Summed up:
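Single-readout cell-free binding: radioligand plus extracted receptor, 16-hour dosing, filter radiodetection; 25 uM duplicate primary, concentration series secondary.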

For assay [9], the system named is rat Norepinephrine Transporter (NET), gene 83511. Briefly: NVS_TR_rNET: NovaScreen (NVS) Transporter Assay for rat Norepinephrine Transporter (NET) (AID 2283373). A digest of the protocol:
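Competitive radioligand displacement at the rat NET using forebrain membrane preparations, 1 h incubation, filter-based scintillation readout. Primary testing in duplicate at a single 25 uM concentration; confirmed actives retested across concentrations.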

Assay [10] has as its target human Norepinephrine Transporter (NET), SLC6A2 (gene 6530) (UniProt P23975). Briefly: NVS_TR_hNET: NovaScreen (NVS) Transporter Assay for human Norepinephrine Transporter (NET) (AID 2283377).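 For AC50: displacement of radioligand from human NET seen as loss of scintillation signal.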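 Note: cell-free membrane protein extracted from CHO cells expressing human NET.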 A digest of the protocol:
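In this cell-free binding screen, chemicals at 25 uM (duplicate) compete with a radioligand for CHO-derived human NET over 1 hour, with filter-based radiodetection.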

Assay [11] has as its target guinea pig Sigma Receptor, Non-selective Binding, SIGMAR1 (gene 100135589) (UniProt Q60492). Briefly: NVS_OR_gSIGMA_NonSelective: NovaScreen (NVS) Nuclear Receptor Binding Assay for guinea pig Sigma Receptor, Non-selective Binding (AID 2283367). Summed up: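 Test chemicals were screened in duplicate at 25 uM, then in concentration series if active, against radioligand binding to guinea pig brain membranes; filtration and scintillation counting at 1 h measured remaining bound ligand.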

Assay [12] addresses rat Androgen Receptor (AR), Ar (gene 24208) (UniProt P15207). Briefly: NVS_NR_rAR: NovaScreen (NVS) Nuclear Receptor Binding Assay for rat Androgen Receptor (AR) (AID 2283366). Summed up:
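Actives from a duplicate single-concentration (25 uM) primary run went on to concentration series. Displacement of radioligand was counted by filtration and scintillation, 18 h post-dose, using prostate extracts from testosterone-pretreated rats, with DMSO as baseline.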

In assay [13] the target is Agonist Androgen Response Element (ARE), AR (gene 367) (UniProt P10275). Briefly: OT_AR_ARELUC_AG_1440: Odyssey Thera (OT) 24-hour CHO-K1 Luciferase Assay for Agonist Androgen Response Element (ARE) (AID 2283379). A digest of the protocol:
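Luminescence increase above DMSO, read after a 24 h compound treatment of CHO-K1 cells expressing an androgen response element luciferase reporter, gives the single primary endpoint; concentration-response fitting used the positive direction.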

Assay [14] deals with guinea pig Dopamine Transporter (DAT), gene 100714898. Briefly: NVS_TR_gDAT: NovaScreen (NVS) Transporter Assay for guinea pig Dopamine Transporter (DAT) (AID 2283369).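 Note: active compounds lower bound radioligand signal relative to DMSO.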 Summed up:
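Guinea pig striatal membranes, cell-free radioligand binding with filter-based scintillation counting, read 2 h after dosing. Loss of signal versus DMSO baseline; single-concentration primary (25 uM) then concentration-response up to 50 uM.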

The target of assay [15] is rat Serotonin Transporter (SERT), Slc6a4 (gene 25553) (UniProt P31652). Briefly: NVS_TR_rSERT: NovaScreen (NVS) Transporter Assay for rat Serotonin Transporter (SERT) (AID 2283375). A digest of the protocol: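 Rat forebrain membranes; radioligand displacement at SERT read by filter-based scintillation counting, 1 h after dosing. Screened in duplicate at 25 uM, actives then run in concentration series; loss of signal versus DMSO baseline.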

Assay [16] concerns the target Retinoic acid receptor alpha (Homo sapiens) (UniProt P10276). Briefly: NVS_NR_hRAR_Antagonist: NovaScreen (NVS) Nuclear Receptor Binding Assay for human Retinoic Acid Alpha Receptor Antagonism (RAR) (AID 2283358). Summed up:
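Chemicals were first tested in duplicate at 25 uM, then actives in concentration series, in a cell-free TR-FRET antagonist binding format. Measurements were taken 2 hours after dosing and loss of signal was evaluated against DMSO controls.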

Assay [17] shares this target. Briefly: NVS_NR_hRARa_Agonist: NovaScreen (NVS) Nuclear Receptor Binding Assay for human Retinoic Acid Alpha Receptor Agonism (RAR) (AID 2283361). Summed up: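 Compounds screened at 25 uM, duplicate, then in concentration series if active. Detection: TR-FRET gain of signal versus DMSO after 2 h with cell-free extracted RARα.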

Where “and” joins values, the source holds several entries; their conditions need not be identical. Equal entries are not always repeated. Results filed as inconclusive are left out. Some structures have more than one record in an assay (separate samples or runs), and their calls can disagree. Calls of active or inactive are those of the source. Rule for the calls: active = hit-call score of the fitted dose curve at least 0.9, where 1 is the maximum; inconclusive = response in the unintended direction; inactive = score below 0.9.

Sequence of mouse Estrogen Receptor alpha (Era), Esr1 (gene 13982) (P19785 whole entry, looked up): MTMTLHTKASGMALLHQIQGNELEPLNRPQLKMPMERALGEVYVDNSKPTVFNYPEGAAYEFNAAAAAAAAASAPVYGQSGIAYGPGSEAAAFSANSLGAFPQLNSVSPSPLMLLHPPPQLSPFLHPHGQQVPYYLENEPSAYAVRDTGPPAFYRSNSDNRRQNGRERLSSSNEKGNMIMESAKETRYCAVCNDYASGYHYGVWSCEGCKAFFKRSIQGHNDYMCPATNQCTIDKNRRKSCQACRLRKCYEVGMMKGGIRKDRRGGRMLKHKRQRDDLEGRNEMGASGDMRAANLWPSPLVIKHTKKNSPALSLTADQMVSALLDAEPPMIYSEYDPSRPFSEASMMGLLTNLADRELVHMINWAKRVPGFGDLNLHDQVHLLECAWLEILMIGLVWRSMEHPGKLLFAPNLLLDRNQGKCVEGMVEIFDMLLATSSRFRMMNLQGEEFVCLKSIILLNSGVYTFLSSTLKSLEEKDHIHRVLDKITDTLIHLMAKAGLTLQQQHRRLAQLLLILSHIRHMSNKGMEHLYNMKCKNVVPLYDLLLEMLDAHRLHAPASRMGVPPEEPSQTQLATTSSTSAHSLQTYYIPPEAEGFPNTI
Sequence of human Peroxisome Proliferator-activated Receptor alpha (PPARa), PPARA (gene 5465) (Q07869 whole entry, looked up): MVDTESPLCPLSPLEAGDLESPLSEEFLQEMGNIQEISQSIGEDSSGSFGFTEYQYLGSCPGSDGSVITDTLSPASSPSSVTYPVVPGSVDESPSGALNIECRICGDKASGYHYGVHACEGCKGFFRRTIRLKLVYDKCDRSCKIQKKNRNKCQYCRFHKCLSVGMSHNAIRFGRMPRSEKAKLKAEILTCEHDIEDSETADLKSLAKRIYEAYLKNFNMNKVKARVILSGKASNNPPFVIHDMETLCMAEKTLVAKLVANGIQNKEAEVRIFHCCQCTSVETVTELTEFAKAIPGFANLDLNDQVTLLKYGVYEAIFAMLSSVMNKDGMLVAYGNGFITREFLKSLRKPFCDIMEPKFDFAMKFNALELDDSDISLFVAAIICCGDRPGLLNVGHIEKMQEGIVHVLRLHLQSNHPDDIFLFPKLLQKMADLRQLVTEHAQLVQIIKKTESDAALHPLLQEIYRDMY
Sequence of guinea pig Sigma Receptor, Non-selective Binding, SIGMAR1 (gene 100135589) (Q60492 whole entry, looked up): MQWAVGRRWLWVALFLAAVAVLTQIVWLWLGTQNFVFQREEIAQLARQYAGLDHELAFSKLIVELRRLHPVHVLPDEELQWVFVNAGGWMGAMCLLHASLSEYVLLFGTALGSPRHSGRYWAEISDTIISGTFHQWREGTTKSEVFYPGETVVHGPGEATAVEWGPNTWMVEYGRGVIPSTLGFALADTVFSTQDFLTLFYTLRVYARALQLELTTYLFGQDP
Sequence of PGR (gene 5241) (P06401 whole entry, looked up): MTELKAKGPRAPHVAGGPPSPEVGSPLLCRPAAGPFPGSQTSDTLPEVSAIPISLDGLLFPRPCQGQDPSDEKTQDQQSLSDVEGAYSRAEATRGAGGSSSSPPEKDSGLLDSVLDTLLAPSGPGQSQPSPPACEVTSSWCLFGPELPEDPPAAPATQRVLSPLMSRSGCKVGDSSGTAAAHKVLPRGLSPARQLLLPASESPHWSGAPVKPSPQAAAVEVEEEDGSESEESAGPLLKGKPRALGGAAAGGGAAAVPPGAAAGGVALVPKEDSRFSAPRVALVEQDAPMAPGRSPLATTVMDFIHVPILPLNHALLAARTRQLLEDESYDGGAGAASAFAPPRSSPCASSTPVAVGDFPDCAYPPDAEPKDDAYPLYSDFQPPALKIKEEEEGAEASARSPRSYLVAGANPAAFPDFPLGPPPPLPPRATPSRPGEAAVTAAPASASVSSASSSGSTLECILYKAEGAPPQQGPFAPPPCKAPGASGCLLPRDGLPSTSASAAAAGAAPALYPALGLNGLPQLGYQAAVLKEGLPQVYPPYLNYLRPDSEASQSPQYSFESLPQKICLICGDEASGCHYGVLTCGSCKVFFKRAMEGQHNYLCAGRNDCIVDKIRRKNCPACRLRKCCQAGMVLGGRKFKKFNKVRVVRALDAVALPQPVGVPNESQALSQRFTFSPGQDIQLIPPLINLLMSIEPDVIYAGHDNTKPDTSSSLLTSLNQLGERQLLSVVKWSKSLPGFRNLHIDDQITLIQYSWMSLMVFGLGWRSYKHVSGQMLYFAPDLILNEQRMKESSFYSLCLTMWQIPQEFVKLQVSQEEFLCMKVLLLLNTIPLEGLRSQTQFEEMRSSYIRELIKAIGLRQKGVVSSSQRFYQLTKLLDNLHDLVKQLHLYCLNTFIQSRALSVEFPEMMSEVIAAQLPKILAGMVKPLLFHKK
Sequence of Estrogen receptor beta (Homo sapiens) (Q92731 whole entry, looked up, the tested form may be a part): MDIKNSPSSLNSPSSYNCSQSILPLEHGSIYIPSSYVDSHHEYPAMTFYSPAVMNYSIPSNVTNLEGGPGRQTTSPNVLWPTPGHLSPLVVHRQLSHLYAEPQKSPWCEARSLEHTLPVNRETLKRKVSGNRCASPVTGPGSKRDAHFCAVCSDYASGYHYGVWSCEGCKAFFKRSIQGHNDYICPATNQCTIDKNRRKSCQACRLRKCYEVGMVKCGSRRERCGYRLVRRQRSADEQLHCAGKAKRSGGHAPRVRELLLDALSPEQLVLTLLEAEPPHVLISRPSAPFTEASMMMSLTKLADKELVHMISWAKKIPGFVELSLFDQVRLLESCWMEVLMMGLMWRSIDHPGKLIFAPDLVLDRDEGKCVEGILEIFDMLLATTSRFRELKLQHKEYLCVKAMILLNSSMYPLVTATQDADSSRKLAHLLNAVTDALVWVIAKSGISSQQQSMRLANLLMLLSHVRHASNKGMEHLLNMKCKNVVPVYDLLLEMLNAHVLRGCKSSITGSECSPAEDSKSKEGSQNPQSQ
Sequence of Peroxisome proliferator-activated receptor gamma (Homo sapiens) (P37231 whole entry, looked up): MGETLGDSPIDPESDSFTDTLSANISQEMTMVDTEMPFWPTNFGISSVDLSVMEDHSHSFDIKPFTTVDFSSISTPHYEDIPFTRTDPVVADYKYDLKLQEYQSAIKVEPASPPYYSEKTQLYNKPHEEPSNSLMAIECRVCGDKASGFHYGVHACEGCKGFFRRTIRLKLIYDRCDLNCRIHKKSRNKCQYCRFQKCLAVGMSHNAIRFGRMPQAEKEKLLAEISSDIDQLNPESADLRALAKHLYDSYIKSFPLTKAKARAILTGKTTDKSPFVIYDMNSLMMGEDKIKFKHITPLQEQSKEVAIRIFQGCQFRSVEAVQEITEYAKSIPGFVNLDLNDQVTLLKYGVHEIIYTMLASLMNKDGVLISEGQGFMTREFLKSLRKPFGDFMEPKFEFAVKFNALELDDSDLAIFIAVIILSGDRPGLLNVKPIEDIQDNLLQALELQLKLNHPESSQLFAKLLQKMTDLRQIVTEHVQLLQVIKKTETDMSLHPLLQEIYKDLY
Sequence of human Norepinephrine Transporter (NET), SLC6A2 (gene 6530) (P23975 whole entry, looked up): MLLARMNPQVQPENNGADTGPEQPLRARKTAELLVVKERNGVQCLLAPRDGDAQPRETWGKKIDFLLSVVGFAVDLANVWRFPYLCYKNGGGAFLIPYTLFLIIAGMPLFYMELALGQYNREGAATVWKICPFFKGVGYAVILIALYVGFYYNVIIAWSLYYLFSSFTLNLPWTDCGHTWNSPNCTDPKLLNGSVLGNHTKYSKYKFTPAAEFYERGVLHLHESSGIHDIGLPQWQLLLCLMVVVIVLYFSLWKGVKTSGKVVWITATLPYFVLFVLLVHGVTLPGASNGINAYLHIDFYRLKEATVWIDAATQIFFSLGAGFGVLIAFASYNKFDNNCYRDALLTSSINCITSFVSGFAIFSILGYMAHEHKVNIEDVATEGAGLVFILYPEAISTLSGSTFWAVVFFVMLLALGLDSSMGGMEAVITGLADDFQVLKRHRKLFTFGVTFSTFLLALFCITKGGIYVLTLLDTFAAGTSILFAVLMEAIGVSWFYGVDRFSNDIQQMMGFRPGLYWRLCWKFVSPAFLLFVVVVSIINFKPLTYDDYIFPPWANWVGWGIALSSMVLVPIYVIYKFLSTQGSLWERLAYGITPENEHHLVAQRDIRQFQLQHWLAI
Sequence of Glucocorticoid receptor (Homo sapiens) (P04150 whole entry, looked up): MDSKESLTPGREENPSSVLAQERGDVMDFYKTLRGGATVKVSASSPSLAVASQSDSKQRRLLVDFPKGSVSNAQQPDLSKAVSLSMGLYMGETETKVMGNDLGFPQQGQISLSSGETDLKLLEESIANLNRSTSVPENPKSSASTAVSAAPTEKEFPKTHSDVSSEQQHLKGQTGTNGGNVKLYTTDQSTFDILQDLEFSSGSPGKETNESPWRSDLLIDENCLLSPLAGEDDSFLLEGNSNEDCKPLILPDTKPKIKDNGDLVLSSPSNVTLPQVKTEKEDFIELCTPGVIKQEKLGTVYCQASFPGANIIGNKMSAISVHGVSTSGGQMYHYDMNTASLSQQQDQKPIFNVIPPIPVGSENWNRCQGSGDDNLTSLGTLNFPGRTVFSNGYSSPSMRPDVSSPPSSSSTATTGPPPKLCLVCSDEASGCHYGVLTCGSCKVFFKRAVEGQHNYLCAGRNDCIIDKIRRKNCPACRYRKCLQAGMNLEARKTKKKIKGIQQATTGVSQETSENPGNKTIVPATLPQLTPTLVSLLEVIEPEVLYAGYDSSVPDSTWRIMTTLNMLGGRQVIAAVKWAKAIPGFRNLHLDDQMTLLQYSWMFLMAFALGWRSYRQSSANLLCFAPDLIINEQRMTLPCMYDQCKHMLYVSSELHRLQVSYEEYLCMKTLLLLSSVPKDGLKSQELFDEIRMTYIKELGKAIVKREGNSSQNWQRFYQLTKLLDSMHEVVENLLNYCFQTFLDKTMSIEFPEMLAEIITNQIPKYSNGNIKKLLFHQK

As for `CC(C)OC(=O)C(C)(C)Oc1ccc(C(=O)c2ccc(Cl)cc2)cc1`, the outcome in [1], in assay [3] and in assay [4] was inactive. The AC50 – broadly, the concentration giving half of the maximal activity seen – in assay [2] is 41.2 µM (active).
As to `CCCCCCC(CCCCCCCCCCC(=O)OCC(COC(C)=O)OC(C)=O)OC(C)=O` (stereo not drawn), the molecule was called inactive in assay [1], in assay [5], in assay [6] and in [4].
For the molecule `CN(C)CCCN(C)CCCN(C)C`, the molecule was called inactive (in assay [1]; in assay [5]; in the assay with PGR (gene 5241); in [4]).
In the case of `CC(=O)O[C@]1(C(C)=O)CC[C@H]2[C@@H]3C=C(Cl)C4=CC(=O)[C@@H]5C[C@@H]5[C@]4(C)[C@H]3CC[C@@]21C`, the molecule was called inactive in [1], in assay [5], in [2] and in [4].
Consider `Cc1cc(Cc2ccc(N)c(C)c2)ccc1N`, for which the AC50 is 67.6 µM (active) in [1], 6.22 µM (active) in assay [10] and 64.1 µM (active) in [4]. Moreover, the molecule was called inactive in [7], in assay [8] and in assay [9].
On to `Oc1ccc(O)cc1`, for which the molecule was classed as inactive in assay [1], in assay [5] and in assay [6]. Further, the AC50 in assay [4] is 26.4 µM (active).
On to `NC(=Nc1ccccc1)Nc1ccccc1`, for which the call in assay [1], in assay [5], in assay [9], in [10] and in [4] was inactive. Besides, the AC50 in [11] is 0.646 µM (active).
In the case of `Cc1c(C)c2c(c(C)c1O)CCC(C)(COc1ccc(CC3SC(=O)NC3=O)cc1)O2` (stereo not drawn), the molecule was classed as inactive in assay [1], in [12], in assay [13] and in assay [4]. Moreover, the AC50 in [11] is 35 µM (active).
With `O=Cc1ccccc1C=O`, the call (in assay [1]; in the assay with PGR (gene 5241); in assay [13]; in assay [4]) was inactive. Also, the AC50 in [8] is 6.78 µM (active); in [10], 7.28 µM (active).
`CCC(C)N(C)C(=O)c1cc2ccccc2c(-c2ccccc2Cl)n1` (stereo not drawn): the outcome in assay [1], in assay [5], in assay [13] and in assay [4] was inactive. Moreover, the AC50 is 6.44 µM (active) in [11], 5.15 µM (active) in assay [6] and 6.81 µM (active) in assay [10].
Take `CCc1nc(N)nc(N)c1-c1ccc(Cl)cc1`: the molecule was classed as inactive (in assay [1]; with PGR (gene 5241); in assay [6]; in [4]). In addition, the AC50 was 2.45 µM (active) in assay [11]; 1.18 µM (active) in assay [14]; 6.82 µM (active) in [9]; 9.78 µM (active) in [15]; 2.23 µM (active) in [10].
Consider `O=C1OC(c2ccc(O)cc2)(c2ccc(O)cc2)c2ccccc21`, for which the AC50 in assay [1] was 12 µM (active); in assay [12], 6.69 µM (active); in assay [4], 11.9 µM (active). Also, the call in assay [16] and in assay [13] was inactive.
In the case of `CC(C)NCC(O)c1ccc(O)c(O)c1` (stereo not drawn), the call in assay [1], in assay [5], in [7], in assay [10] and in assay [4] was inactive. Also, in [6], the half-maximal activity concentration (AC50) was 9.71 µM (active).
For `O=C(Oc1ccccc1)c1cccc(C(=O)Oc2ccccc2)c1`, the outcome in assay [1], in [5], in assay [13] and in assay [4] was inactive.
Take `CCCCCCCCCCCCCCOS(=O)(=O)O`: the result in assay [1] and in assay [4] was inactive. Further, the AC50 in assay [5] was 3.99 µM (active); in assay [8], 2.14 µM (active); in assay [2], 7.25 µM (active); in [6], 1.78 µM (active); in [10], 37.7 µM (active).
On to `S=c1[nH]c2ccccc2s1`, for which the call in assay [1], in [8], in assay [6] and in [4] was inactive. For the same molecule, in [10], the AC50 is 13.6 µM (active).
As to `Oc1ccccc1O`, the result in assay [1] and in assay [5] was inactive. In addition, the AC50 is 0.00229 µM (active) in assay [6] and 31 µM (active) in assay [4].
For the molecule `O=C(O)CC(O)(CC(=O)O)C(=O)O`, the call in [1], in [16], in assay [6] and in assay [4] was inactive.
With `COc1ccc(C(=O)Nc2nc3ccccc3c(NCc3ccccc3)c2C#N)cc1`, the molecule was classed as inactive in assay [1], in [5], in assay [2] and in assay [4].
Regarding `CC(=O)[C@@]1(O)CC[C@H]2[C@@H]3CCC4=CC(=O)CC[C@]4(C)[C@H]3CC[C@@]21C`, the molecule was classed as inactive in [1], in assay [17], in [2], in assay [3] and in [4]. Also, the AC50 in the assay with PGR (gene 5241) is 0.645 µM (active); in [3], 10.1 µM (active).
As for `CCN(CC)CCOc1ccc(C(=C(Cl)c2ccccc2)c2ccccc2)cc1`, the AC50 in [1] was 21.5 nM (active) and 118 nM (active) and 9.83 nM (active); in assay [16], 16.1 µM (active) and 11 µM (active) and 12.5 µM (active); in [17], 25.9 µM (active) and 21 µM (active); in [7] it was 14.9 µM (active) and 12.2 µM (active) and 16.3 µM (active); in [2], 3.15 µM (active) and 3.46 µM (active) and 3.72 µM (active); in assay [12], 2.68 µM (active) [middle of 4 runs]. The AC50 in assay [11] was 2.13 µM (active); in assay [14], 3.83 µM (active); in assay [9], 10.2 µM (active); in [15], 7.45 µM (active); in assay [4] it was 60.4 nM (active) and 53.3 nM (active) and 30.6 nM (active). In addition, the result in [17] and in assay [13] was inactive.
